Assay outcomes deposited in PubChem BioAssay by several laboratories.
MazF activator: activators of E. coli MazEF toxin-antitoxin RNase, primary screen, biochemical, fluorescence, uHTS. Endoribonuclease toxin MazF (Escherichia coli (strain K12)), P0AE70. 0.32% of 350,000 active. AID 504720, 2011. activation, % at 20 µM. FAM/BHQ RNA-DNA oligo cleavage fluorescence, 5 h; in the data active = activation above about 50%
BoNT-A LC inh2: BoNT/A light chain protease inhibitors, primary screen, biochemical, flow cytometry, MLPCN library | 0.17% of 360,000 active | Botulinum neurotoxin type A light chain protease (Clostridium botulinum A str. ATCC 3502) | multiplex microsphere protease substrate cleavage | inhibition, % at 10 µM; also: plate controls were buffer without enzyme for full effect and enzyme alone for no effect
PriA SSB inh: inhibitors of Klebsiella pneumoniae PriA binding to SSB C-terminal tail, primary screen, biochemical, AlphaScreen | PriA–SSB C-terminal tail interaction (Klebsiella pneumoniae) | AlphaScreen SSBct-PriA binding, biotinylated peptide | inhibition, % at 33 µM | 0.6% of 430,000 active | AID 1272365, 2023; in the data active = inhibition mostly above about 37%, no sharp cut-off; inactive = mostly below about 20%;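 also: plate controls were negative control peptide for no effect and reference peptide for full effect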
Anthrax LF inh2: Bacillus anthracis LF protease inhibitors, primary screen, biochemical, multiplex microsphere, MLPCN library | Lethal factor (Bacillus anthracis), P15917 | multiplex microsphere protease cleavage assay | 0.12% of 360,000 active | inhibition, % at 10 µM; also: plate controls were buffer without enzyme for full effect and enzyme alone for no effect
Target sequence (P15917 whole entry, looked up): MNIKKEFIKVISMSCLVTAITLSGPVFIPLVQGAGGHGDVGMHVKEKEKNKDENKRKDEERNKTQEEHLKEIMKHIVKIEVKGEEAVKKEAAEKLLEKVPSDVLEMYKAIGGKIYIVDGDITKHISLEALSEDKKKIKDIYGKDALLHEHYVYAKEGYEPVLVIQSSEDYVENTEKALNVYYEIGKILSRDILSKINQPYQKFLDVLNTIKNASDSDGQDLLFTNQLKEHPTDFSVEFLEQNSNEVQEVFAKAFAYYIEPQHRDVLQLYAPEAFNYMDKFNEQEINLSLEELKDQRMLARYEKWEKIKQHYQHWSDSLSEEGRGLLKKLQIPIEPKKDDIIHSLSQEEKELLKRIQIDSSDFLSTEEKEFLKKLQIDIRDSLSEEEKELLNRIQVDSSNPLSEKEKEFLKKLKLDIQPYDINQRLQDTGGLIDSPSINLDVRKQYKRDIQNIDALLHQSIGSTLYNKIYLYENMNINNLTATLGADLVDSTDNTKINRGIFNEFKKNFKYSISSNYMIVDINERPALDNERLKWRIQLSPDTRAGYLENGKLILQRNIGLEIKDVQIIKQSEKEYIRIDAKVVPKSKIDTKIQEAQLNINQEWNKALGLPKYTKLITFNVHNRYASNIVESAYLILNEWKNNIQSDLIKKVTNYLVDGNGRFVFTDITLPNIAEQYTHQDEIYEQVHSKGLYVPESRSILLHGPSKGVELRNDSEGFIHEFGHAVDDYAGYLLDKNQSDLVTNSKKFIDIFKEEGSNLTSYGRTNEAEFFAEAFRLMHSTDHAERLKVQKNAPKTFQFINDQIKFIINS
Autofluor counter: flagged as autofluorescent in microsphere protease counterscreen | compound autofluorescence counterscreen, microsphere flow cytometry; stronger effect = higher value | fluorescence intensity (concentration not given with the values) | 3.1% of 360,000 active | AID 624483; in the data active = fluorescence intensity above about 16000; inconclusive = no clear call, values can overlap the other calls
BoNT-F LC inh: BoNT/F light chain protease inhibitors, primary screen, biochemical, flow cytometry, MLPCN library. Multiplex microsphere protease cleavage assay. inhibition, % at 10 µM. 0.22% of 360,000 active; in the data active = inhibition above about 35%, passing the limit was not always enough; inconclusive = no clear call, values can overlap the other calls; also: plate controls were buffer without enzyme for full effect and enzyme alone for no effect
The depositor's hits bear a star; i = inactive; ? = inconclusive; / = not tested or not shown. Sampled rows, rich in hits. Any-hit rate of the full collection: about 3.3%. Rule as the data show it, unless noted: active = inhibition above about 30%; inconclusive = no clear call, values can overlap the other calls; inactive = below that.

SMILES	MazF activator	BoNT-A LC inh2	PriA SSB inh	Anthrax LF inh2	Autofluor counter	BoNT-F LC inh
Cc1nn(-c2cc(C)c3ccccc3n2)c2c1CCC2	-9	6	-2	0	20384*	11
O=C(NCCC(O)C1CC1)C1c2ccccc2Oc2ccccc21 (configuration not stated)	/	/	-1	/	/	/
O=S(=O)(c1ccc(N2CCOCC2)c(Cl)c1)N1CCOCC1	-4	-7	-8	0	4115	-31
CCOC(=O)C(=CNc1cccc(N)n1)C(=O)OCC	6	-1	-17	-10	20625*	-2
CC(=O)Nc1cccc(C(=O)OC(C(=O)c2ccc(C)c(C)c2)c2ccccc2)c1 (configuration not stated)	3	-1	13	-13	19826*	-2
NS(=O)(=O)c1cc(C(=O)Nc2ccccc2Cl)ccc1F	/	/	-2	/	/	/
Cn1c(=O)c(=O)n(C)c2cc(S(=O)(=O)N3CCN(c4cccc(C(F)(F)F)c4)CC3)ccc21	-35	-1	-16	0	21964*	0
COC(=O)c1ccc(Cl)c(NC(C)=O)c1	5	?	-4	1	21958*	-5
CCCCn1c(SCC(=O)NCc2ccco2)nc2ccc(N3CCOCC3)cc2c1=O	-2	-7	2	-2	22158*	-9
COc1ccc(NC(=O)CN(C)S(=O)(=O)c2ccc(Cl)cc2)c([N+](=O)[O-])c1	14	0	-13	-7	11852	-4
c1cncc(CSc2nnc(-c3cccs3)o2)c1	/	/	3	/	/	/
Cc1nc2ccc(NC(=S)NC3CC3)cc2nc1C	2	2	-6	-2	2483	-5
CCNc1sc(C(=O)c2cccs2)c(N)c1C#N	4	2	-13	1	3558	-6
NC(=S)Nc1ccc(Cl)c(Cl)c1	11	-1	2	52*	4462	?
CCn1ccc(C(=O)Nc2nc(-c3ccccc3)c(-c3ccccc3)s2)n1	/	/	3	/	/	/
Cc1cc2cc(CNC(=O)c3cccc4ccccc34)ccc2n1C	/	/	27	/	/	/
O=C(NNC(=O)c1cccn(Cc2cccc(F)c2)c1=O)Nc1ccc(Cl)c(Cl)c1	/	/	-2	/	/	/
CCN(CC)C(=O)c1cncc(C(=O)N(CC)CC)c1-c1ccccc1	0	0	-7	-2	20311*	1
Cc1nnc(NC(=O)C2CCN(c3nnnn3-c3ccccc3)CC2)s1	2	?	-26	-4	21118*	3
Cc1ccc(-n2c(C3CC3c3ccc(Cl)cc3)n[nH]c2=S)cc1 (configuration not stated)	-8	-4	9	1	23745*	-6
Cc1ccc(N=Cc2sc(O)c3ccccc23)c(C)c1	691*	1	-2	-6	9519	13
O=C(O)c1cc(C(=O)O)c(-c2ccccc2)c(C(=O)O)c1	9	-1	0	-4	22323*	-1
CCS(=O)(=O)c1ccc(-c2ccc(NC(=O)c3ccc(S(=O)(=O)N4CCOCC4)cc3)cc2)nn1	/	/	5	/	/	/
S=C(Nc1ccccc1)N1CCn2c(nc3ccccc32)C1	4	0	-25	2	2541	-2
COC(=O)c1ccc(Cl)c(NC(=O)NC2CCCCC2)c1	-3	0	1	-3	2995	-4
SMILES	MazF activator	BoNT-A LC inh2	PriA SSB inh	Anthrax LF inh2	Autofluor counter	BoNT-F LC inh
CC1(C)CC(=O)C2=C(C1)N(Cc1cccnc1)C(=O)C2(NC(=O)c1ccc(F)cc1)C(F)(F)F (configuration not stated)	4	1	-8	-2	3119	1
Cc1cc(N)nc(Nc2ccc(Nc3ccccc3)cc2)n1	/	/	41*	/	/	/
Cc1cc2oc(C(=O)N(Cc3ccccc3)C3CCS(=O)(=O)C3)cc(=O)c2cc1Cl (configuration not stated)	-2	6	8	4	19953*	8
Oc1c(Cl)ccc2cccnc12	/	/	82*	/	/	/
Oc1ccc(CNc2ccccc2F)c2cccnc12	9	-1	-7	-8	3646	-6
CCCCN1C(=O)C(NC(=O)c2cccnc2)(C(F)(F)F)C2=C1CC(C)(C)CC2=O (configuration not stated)	-2	2	-16	-2	23010*	3
COc1ccccc1-c1ccc(N2CCN(C(=O)C3CC3)CC2)nn1	/	/	-10	/	/	/
CCC(C)n1c(S(=O)(=O)O)nc2ccccc21 (configuration not stated)	-2	-1	-18	1	22449*	1
COc1ccc(C(=O)N2CCN(C(=O)N3CCOCC3)CC2)cc1OC	/	/	-6	/	/	/
O=S(CC(O)COCc1ccc(Cl)cc1)c1ccccn1 (configuration not stated)	3	3	-21	2	21318*	2
COc1ccc(C(=O)NC2(C(F)(F)F)N=C3SCCN3C2=O)cc1 (configuration not stated)	1	1	0	-7	9638	-6
CC(C)CCNC(=O)C1CCN(c2nc3ccccc3o2)CC1	-2	-2	-40	-7	16365*	-3
NC(=O)c1ccccc1NC(=O)C1CCCO1 (configuration not stated)	7	-4	-12	2	3317	-21
COc1ccc(CCNC(=O)C2CCCN(Cc3nc(-c4ccccc4C)oc3C)C2)cc1OC (configuration not stated)	1	?	0	-1	21174*	-7
C[C@@H](C(=O)NCc1cccs1)n1cc(-c2nc(-c3ccccc3Cl)no2)ccc1=O	/	/	1	/	/	/
COc1cc(CN2C(=O)C(NC(=O)c3ccco3)(C(F)(F)F)C3=C2CC(C)(C)CC3=O)cc(OC)c1 (configuration not stated)	-7	-2	-5	-5	6470	-13
COC(=O)C(C)n1nc(C)n(-c2ccc(C)cc2)c1=O (configuration not stated)	1	2	0	-2	22187*	4
Cn1c2ccc(F)cc2c2ncn(Cc3ccccn3)c(=O)c21	-3	0	0	5	6207	9
CCN(CC)c1ccc2cc(-c3nc4ccccc4n3C)c(=O)oc2c1	i	1	-12	3	16417*	0
COc1ccc(C=NNc2cc(C)nc3ccc(OC)cc23)c(OC)c1	/	/	41*	/	/	/
COc1cccc(-c2nc(CS(=O)(=O)CC(=O)NCCc3ccc(OC)cc3OC)c(C)o2)c1	2	-1	-3	-3	5009	2
CCOC(=O)c1c(N)nn(C(=O)C(C)C)c1-c1ccc(OC)cc1	-3	0	-24	-2	16326*	1
CCN(CC)CCN(C(=O)c1ccc(S(=O)(=O)N(C)Cc2ccccc2)cc1)c1nc2cc3c(cc2s1)OCO3	/	/	0	/	/	/
COc1ccc(NC(=O)c2csc(Cc3nc(-c4ccccc4)no3)n2)cc1Cl	/	/	-1	/	/	/
